Screening data (PubChem)
HIF-2a block: inhibitors of HIF-2a | actives 0.72% (n = 360,000) | 786-0 RCC cells HIF-2a reporter, luciferase luminescence, overnight | inhibition, % at 18.8 µM | AID 624352;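 active = inhibition of the luminescence signal of 40% or more relative to plate controls, in a single-dose primary screen at 18.75 µM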
KKLEB cytotox: CF airway cell cytotoxicity counter-screen. activity change (cytotoxicity), % at 5 µM. AID 602141. KKLEB CF airway cells viability, ATPlite luminescence, overnight; hits give low values; cells stimulated with P. aeruginosa culture filtrate. actives 0.36% (n = 360,000);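 active = corrected activity change at or below -50% at 5 µM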
EBV LMP1 NFkB: Epstein-Barr LMP1 NF-kappaB reporter inhibition; LMP1-induced NF-kappaB luciferase reporter cells, luminescence; inhibition, % at 12.5 µM; actives 0.69% (n = 350,000); in the data active = inhibition above about 41%; inconclusive = no clear call, values can overlap the other calls;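 also: 0% = neutral control wells and 100% = reference inhibitor control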
Peg3 prom inh: Peg3 promoter activity inhibition; HeLa PEG-Prom luciferase reporter, luminescence, overnight; inhibition, % at 20 µM; actives 1.7% (n = 360,000); AID 588405;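 active = inhibition of at least 50% at 20 µM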
CF NFkB block: cystic fibrosis NF-kB activation inhibition | KKLEB NF-kB-GFP reporter, PAF-induced, GFP fluorescence overnight | inhibition, % at 5 µM | actives 0.86% (n = 360,000) | AID 588850;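 active = at least 50% inhibition at 5 µM, scaled per plate between neutral and stimulator controls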;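 also: PAF is a Pseudomonas aeruginosa culture filtrate used as stimulus; plate controls were PAF-stimulated DMSO wells for no effect and unstimulated DMSO wells for full effect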
TRPM1 prom inh: reduces MITF-dependent TRPM1 promoter luciferase signal. SK-MEL-5 TRPM1 promoter luciferase, 24 h. actives 0.83% (n = 330,000). AID 488899. inhibition, % at 12.5 µM;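 active = mean inhibition across replicates of 60% or more, whatever share of single replicates reaches that level; inconclusive = some that reach 60%, reason not given; inactive = mean inhibition across replicates below 60%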
Mdm2-MdmX confirm: confirmation of inhibitors of human Mdm2/MdmX interaction, set 2. shares compounds with HIF-2a block. SaOS-2 split-luciferase Mdm2/MdmX complementation, luminescence. inhibition, % at 8 µM. actives 99% (n = 740);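 active = mean inhibition of the luminescence signal across two replicates at or above 26 percent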
Target sequence (O15151 whole entry, looked up): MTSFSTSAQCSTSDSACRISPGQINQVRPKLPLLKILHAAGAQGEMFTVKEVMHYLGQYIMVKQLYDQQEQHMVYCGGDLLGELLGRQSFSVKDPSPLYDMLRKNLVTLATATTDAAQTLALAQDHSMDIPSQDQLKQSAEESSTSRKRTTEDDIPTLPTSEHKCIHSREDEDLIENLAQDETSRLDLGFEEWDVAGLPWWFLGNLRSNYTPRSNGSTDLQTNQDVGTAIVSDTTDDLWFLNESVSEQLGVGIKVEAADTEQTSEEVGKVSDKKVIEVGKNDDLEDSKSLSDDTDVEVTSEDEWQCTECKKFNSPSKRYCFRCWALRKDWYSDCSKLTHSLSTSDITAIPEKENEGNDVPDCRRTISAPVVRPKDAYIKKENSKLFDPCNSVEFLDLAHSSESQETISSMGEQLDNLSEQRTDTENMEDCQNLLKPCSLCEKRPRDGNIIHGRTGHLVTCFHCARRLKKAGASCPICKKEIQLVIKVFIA
Target sequence (Q00987 whole entry, looked up): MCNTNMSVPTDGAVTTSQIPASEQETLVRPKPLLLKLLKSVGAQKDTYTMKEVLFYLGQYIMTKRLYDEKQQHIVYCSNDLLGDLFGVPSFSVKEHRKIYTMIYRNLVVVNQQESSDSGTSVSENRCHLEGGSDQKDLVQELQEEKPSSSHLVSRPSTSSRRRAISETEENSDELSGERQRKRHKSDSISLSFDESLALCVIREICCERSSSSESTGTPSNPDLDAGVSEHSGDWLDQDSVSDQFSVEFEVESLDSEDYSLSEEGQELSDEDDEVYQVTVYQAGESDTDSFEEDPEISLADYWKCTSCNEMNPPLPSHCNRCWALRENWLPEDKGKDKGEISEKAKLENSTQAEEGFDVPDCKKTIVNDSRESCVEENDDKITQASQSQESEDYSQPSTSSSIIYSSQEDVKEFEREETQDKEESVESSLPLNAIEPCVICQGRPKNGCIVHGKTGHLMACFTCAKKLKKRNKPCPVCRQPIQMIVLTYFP
HIF-2a conf: HIF-2a inhibition, single concentration confirmation; shares compounds with HIF-2a block; 786-0 RCC cells, HIF-2a luciferase reporter luminescence, overnight; inhibition, % at 18.8 µM; actives 56% (n = 1,800);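 active = mean inhibition across four replicates of at least 40 percent at the single tested concentration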
HIF-1a counter: counter-screen for HIF-2a inhibitors: HIF-1a inhibition in MiaPaCa-2 cells; shares compounds with HIF-2a block; MiaPaCa-2 HIF-1a luciferase reporter, desferoxamine, overnight; inhibition, % at 18.8 µM; actives 72% (n = 1,800); AID 651589;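 active = mean inhibition of the reporter signal across four replicates at the single tested dose of 50% or more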
The depositor's hits bear a star; ? = inconclusive; · = not tested or not shown. An excerpt weighted towards active compounds, which were near 3% of everything screened.

SMILES | HIF-2a block | KKLEB cytotox | EBV LMP1 NFkB | Peg3 prom inh | CF NFkB block | TRPM1 prom inh | HIF-2a conf | HIF-1a counter | others
O=S(=O)(Cc1nnnn1-c1ccc(Br)cc1)c1ccccc1 | 2 | 10 | -4 | 8 | -14 | · | · | ·
O=C(Nc1ccc(-c2nc3cccnc3s2)cc1)C1CCCO1 (configuration not stated) | 58* | -18 | 65* | 50 | 27 | · | 69* | 45
O=C1C=C(c2ccccc2)C(=O)N1Nc1ccccc1 | 77* | 19 | 11 | 96* | 45 | 56 | 56* | 30
CC[C@@H](C)[C@H](CN[C@H](CNC)C(C)C)NC[C@@H](C)c1ccc(CC(C)C)cc1 | -1 | -10 | -11 | 99* | 3 | 100* | · | · | Mdm2-MdmX confirm=103*
CC1=C(C(=O)OCc2ccc3c(c2)OCO3)C(c2ccc(F)cc2)NC(=O)N1 (configuration not stated) | 23 | -32 | 79* | 55* | 86* | 46 | · | · | Mdm2-MdmX confirm=97*
CC(=O)Nc1cccc(-c2csc(N)n2)c1 | 5 | 3 | 4 | 1 | -20 | -9 | · | ·
COc1ccc(Br)cc1/C=C/C(=O)c1ccc(NC(C)=O)cc1 | 85* | 17 | 4 | 106* | 42 | 82* | 64* | 106*
COc1ccc(/C=C/C(=O)C23CC4CC(CC(C4)C2)C3)cc1CN1CCOCC1 | 44* | -6 | 3 | 48 | 13 | -2 | 2 | 42
Cc1ccc(NC(=O)C(=Cc2ccc(C(=O)O)cc2)C(=O)Nc2ccc(C)cc2C)c(C)c1 | 85* | -58* | 30 | 95* | 14 | 49 | 92* | 104* | Mdm2-MdmX confirm=102*
O=C1NC(Cc2ccccc2)c2nc3cc(F)ccc3c(=O)n2-c2ncccc21 (configuration not stated) | 15 | 1 | -3 | 3 | -20 | · | · | ·
Cc1nc2cc(C)c(C)cc2s1 | 5 | -6 | 3 | 1 | 2 | 0 | · | ·
CCOC(=O)C1=C(COC(=O)C2CC(=O)N(c3ccccc3CC)C2)NC(=O)NC1C (configuration not stated) | 3 | 4 | -2 | 4 | 13 | · | · | ·
O=C(NCc1ccc(F)cc1)c1cc(C2CCCN(C(=O)C3CCCCC3)C2)on1 (configuration not stated) | 4 | -2 | · | 8 | -5 | · | · | ·
CC(=O)NC(=C(Cl)Cl)S(=O)(=O)c1ccccc1 | 10 | 3 | -96 | -140 | 13 | 10 | · | ·
Cc1ccn(-c2ccc(NC(=O)c3cccs3)cc2)n1 | -193 | -11 | -11 | -263 | -29 | -34 | · | ·
Cc1ccc(S(=O)(=O)Nc2ccc(Br)cc2C(NCC(=O)O)c2ccccc2)cc1 (configuration not stated) | 20 | 8 | 0 | 10 | 24 | 16 | · | ·
Cc1cc(C)c(C(=O)/C=C/c2cccc3ccccc23)c(=O)[nH]1 | 85* | -26 | 58* | 96* | 44 | 87* | 92* | 105* | Mdm2-MdmX confirm=103*
Cc1ccsc1C(=O)N1CCCC(C)(C(=O)O)C1 (configuration not stated) | 5 | -12 | · | -2 | -4 | · | · | ·
CC(=O)Nc1ccc(OS(=O)(=O)c2ccc(C)cc2C)cc1 | 80* | -16 | -10 | 7 | 0 | -13 | 88* | 34
COc1ccccc1NCC(=O)N/N=C/c1cccnc1 | 9 | -6 | 7 | 4 | 1 | -1 | · | ·
CCOC(=O)c1c(C)[nH]c(C(=O)OCC(=O)NCc2ccco2)c1C | -101 | 14 | -5 | -47 | -15 | · | · | ·
COc1cc(/C=C/C(=O)c2ccc3c(c2)OCCO3)cc(Br)c1OCC(=O)N(C)C | 93* | 0 | 28 | 107* | 4 | 93* | 91* | 102* | Mdm2-MdmX confirm=101*
CC(C)(C)N(Cc1ccc2c(c1)OCO2)C(=O)/C=C\S(=O)c1ccccc1 (configuration not stated) | 69* | -19 | 19 | 99* | 43 | 90* | 54* | 80*
Nc1nonc1-n1nnc(C(=O)N/N=C/c2ccccc2)c1CN1CCc2ccccc21 | -2 | -6 | -2 | 14 | -13 | 16 | · | ·
CC(=O)n1cc(N(C(=O)CCl)c2ccccc2)c2ccccc21 | 84* | -95* | 7 | 45 | 90* | 66* | 95* | 106* | Mdm2-MdmX confirm=103*
SMILES | HIF-2a block | KKLEB cytotox | EBV LMP1 NFkB | Peg3 prom inh | CF NFkB block | TRPM1 prom inh | HIF-2a conf | HIF-1a counter | others
CCOC(=O)Cc1csc(NC(=S)NC(=O)c2ccccc2C)n1 | 54* | 3 | 5 | -8 | 6 | -4 | 58* | 17
CCn1c(/C=C/Nc2ccccc2)[n+](CC)c2cc(Cl)c(Cl)cc21 | 68* | -34 | -15 | 104* | 22 | ? | -3 | 88*
Cc1ccc(/C=C2/Sc3ccc(C(=O)NCCN4CCOCC4)cc3NC2=O)cc1 | -21 | -2 | 3 | 5 | -7 | -20 | · | ·
Nc1ccc(-c2cc3ccccc3c(=O)o2)cc1 | 82* | 12 | 37 | -45 | -47 | 74* | 91* | 54*
Cc1ccc(C(=O)/C=C/c2ccccc2[N+](=O)[O-])cc1 | -198 | -6 | -40 | 28 | -27 | -40 | · | ·
Cc1nn(-c2ccccc2)c(Cl)c1CN(C(=O)CCl)c1ccc(Cl)cc1 | 96* | -97* | 7 | 103* | 91* | 91* | 99* | 106*
O=C(NC1CCCC1)C(c1ccc(F)cc1)N1CCC(O)(c2ccc(Cl)cc2)CC1 (configuration not stated) | -9 | · | · | · | · | · | · | ·
CC1=NN(c2cccc(F)c2)C(=O)/C1=C/c1ccc(N(C)C)cc1 | 21 | 11 | 0 | -45 | -10 | 13 | · | ·
COCCN(CC(=O)NC1CCCCC1)C(=O)/C=C/C(=O)c1ccc(OC)cc1O | 92* | 5 | 17 | 97* | 26 | 94* | 99* | 103*
COC(=O)c1cc(=O)n(Cc2ccc3c(c2)OCO3)c(=Nc2ccc(F)c(Cl)c2)s1 | 53* | -15 | -59 | 57* | 44 | 11 | 6 | 59*
C=CCOc1cccc(C(=O)N2CCCC(CCC(=O)NCc3ccccc3F)C2)c1 (configuration not stated) | -37 | 9 | -10 | -30 | -8 | -31 | · | ·
NC(=O)CC(NC(=O)c1ccccc1)c1ccc(NCCc2ccc(Cl)cc2)c([N+](=O)[O-])c1 (configuration not stated) | 50* | -14 | 7 | 16 | 2 | 7 | -3 | 33
COc1cc(CCCN2CCNC[C@@H]2c2ccccc2)cc(OC)c1OC | 6 | -3 | -2 | -17 | -23 | -3 | · | ·
CCN1C(=O)[C@H]2[C@@H](c3ccc(C)cc3)N[C@]3(CCCN(Cc4ccco4)C3=O)[C@H]2C1=O | 0 | 6 | 5 | 11 | 11 | · | · | ·
FC(F)(F)c1nc2ccccc2n2c(-c3ccc(Cl)cc3)nnc12 | 46* | -56* | 53* | 51* | 76* | 76* | 25 | 86*
